# Measurements from the supplement of paper PMC12494721.
# Structures can show the parent of a compound that is named as a salt.
# How the values were obtained:
# Details in all cases: incubation time: 27 h, anaerobic, 37 °C;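 for the amine columns active = adjusted P below 0.05 in both replicates with a change the same way and a mean fold change under 0.8 or over 1.25; inactive = the rest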
# [1] = test system: Clostridium sporogenes DSM 1664; experiment: growth (OD595) fold change vs plate DMSO controls (fold change (ratio)); higher = more growth
# Outline: (§1)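 Shaken 96-well cultures in mGAM, grown anaerobically for 27 h at 37 °C, were read at 595 nm. OD came from blank-subtracted readings, corrected for background with 20 µM compound solutions in water and scaled by a calibration factor of 5. Growth is the fold change versus the plate's median DMSO control. Values average 2 biological replicates, and any fold change above 1.5 is NA.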
# Escherichia coli IAI1 [2] = experiment: as above
# Outline: as §1
# [3] = test system: Klebsiella aerogenes DSM 30053; experiment: as above
# Outline: as §1
# [4] = test system: Ruminococcus gnavus DSM 108212; experiment: as above
# Outline: as §1
# [5] = test system: Klebsiella aerogenes DSM 30053; experiment: fold change of Histamine concentration vs plate DMSO controls (fold change (ratio)); higher = more amine produced, active = hit call of the paper (significant change in both replicates, either direction)
# Outline: (§2)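 In 80 µL wells, cultures of four gut bacterial strains in mGAM started at OD 0.1 before a 1:1 dilution and grew anaerobically at 37 °C for 27 h. Compounds were added to 20 µM final, except sweeteners at 50 µM final. After extraction of whole cultures with cold acetonitrile/methanol plus 0.1% formic acid and centrifugation, amines were measured by LC–triple-quadrupole MS in dynamic MRM mode against external calibration curves, with within-batch drift correction. Values give fold change over DMSO controls on the same plate, averaged across 2 biological replicates.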
# [6] = test system: Clostridium sporogenes DSM 1664; experiment: fold change of Tryptamine concentration vs plate DMSO controls (fold change (ratio)); higher = more amine produced, active = hit call of the paper (significant change in both replicates, either direction)
# Outline: as §2
# [7] = test system: Ruminococcus gnavus DSM 108212; experiment: as above
# Outline: as §2
# Escherichia coli IAI1 [8] = experiment: fold change of Putrescine concentration vs plate DMSO controls (fold change (ratio)); higher = more amine produced, active = hit call of the paper (significant change in both replicates, either direction)
# Outline: as §2
# [9] = test system: Klebsiella aerogenes DSM 30053; experiment: as above
# Outline: as §2
# Escherichia coli IAI1 [10] = experiment: fold change of Cadaverine concentration vs plate DMSO controls (fold change (ratio)); higher = more amine produced, active = hit call of the paper (significant change in both replicates, either direction)
# Outline: as §2
# [11] = test system: Klebsiella aerogenes DSM 30053; experiment: as above
# Outline: as §2
# [12] = test system: Ruminococcus gnavus DSM 108212; experiment: fold change of 2-Phenylethylamine concentration vs plate DMSO controls (fold change (ratio)); higher = more amine produced, active = hit call of the paper (significant change in both replicates, either direction)
# Outline: as §2
Compound,growth [1],growth (Escherichia coli IAI1 [2]),growth [3],growth [4],fold change of Histamine concentration [5],fold change of Tryptamine concentration [6],fold change of Tryptamine concentration [7],fold change of Putrescine concentration (Escherichia coli IAI1 [8]),fold change of Putrescine concentration [9],fold change of Cadaverine concentration (Escherichia coli IAI1 [10]),fold change of Cadaverine concentration [11],fold change of 2-Phenylethylamine concentration [12]
Nc1ccc2cc3ccc(N)cc3nc2c1 [Proflavine hemisulfate] (20 µM),1.13,0.951,1,1.02,0.816 (inactive),1 (inactive),0.861 (inactive),1.03 (inactive),0.963 (inactive),1.16 (inactive),0.982 (inactive),0.861 (inactive)
OCC1(O)OC[C@@H](O)[C@@H](O)[C@H]1O (some centres undefined) [Psicose] (50 µM),1.08,1.01,1.03,1.03,1.03 (inactive),0.991 (inactive),0.992 (inactive),1.04 (inactive),1.04 (inactive),0.967 (inactive),1.01 (inactive),0.942 (inactive)
CC(NN)c1ccccc1 (centres undefined) [Mebanazine] (20 µM),1.11,1,0.988,0.887,1.04 (inactive),1.04 (inactive),0.985 (inactive),0.997 (inactive),1.03 (inactive),0.986 (inactive),0.998 (inactive),0.916 (inactive)
Cc1cc2nc3ccc(=[N+](C)C)cc-3sc2cc1N [Tolonium chloride] (20 µM),0.823,0.559,0.55,0.0958,0.959 (inactive),1 (inactive),0.972 (inactive),0.979 (inactive),1 (inactive),1.05 (inactive),0.984 (inactive),0.959 (inactive)
CN(C)CC/C=C1/c2ccccc2Sc2ccc(Cl)cc21 [Chlorprothixene hydrochloride] (20 µM),1.03,0.991,1.01,0.904,0.956 (inactive),0.997 (inactive),0.87 (inactive),0.959 (inactive),0.996 (inactive),1.03 (inactive),1.02 (inactive),0.942 (inactive)
COc1cccc2c1C(=O)c1c(O)c3c(c(O)c1C2=O)C[C@@](O)(C(=O)CO)C[C@@H]3O[C@H]1C[C@H](N)[C@@H](O)[C@H](C)O1 [Epirubicin hydrochloride] (20 µM),0.607,0.0185,0,0.386,1.01 (inactive),0.953 (inactive),0.966 (inactive),1.07 (inactive),0.998 (inactive),1.04 (inactive),1.02 (inactive),0.934 (inactive)
C[n+]1ccccc1/C=N/O [Pralidoxime chloride] (20 µM),1.19,0.995,1.01,1.05,1.13 (inactive),1.02 (inactive),1.01 (inactive),0.968 (inactive),1.04 (inactive),1.02 (inactive),0.991 (inactive),1.01 (inactive)
Nc1cccc2c1C(=O)N(C1CCC(=O)NC1=O)C2=O (centres undefined) [Pomalidomide] (20 µM),1.09,1.02,1.02,1.04,1.13 (inactive),1.12 (inactive),1.03 (inactive),0.938 (inactive),1.04 (inactive),0.954 (inactive),1.03 (inactive),1.07 (inactive)
CC(c1cc2ccccc2s1)N(O)C(N)=O (centres undefined) [Zileuton] (20 µM),1.11,0.91,0.978,1.01,1.06 (inactive),0.987 (inactive),1.03 (inactive),0.86 (inactive),1.01 (inactive),1 (inactive),0.98 (inactive),1.07 (inactive)
O=C(Nc1ccccc1)OCC(CN1CCCCC1)OC(=O)Nc1ccccc1 (centres undefined) [Diperodon hydrochloride] (20 µM),1.11,0.998,0.962,0.942,1.05 (inactive),0.94 (inactive),0.952 (inactive),0.975 (inactive),1.03 (inactive),1.03 (inactive),0.976 (inactive),0.923 (inactive)
CC(C)(C)c1ccc(C(O)CCCN2CCC(C(O)(c3ccccc3)c3ccccc3)CC2)cc1 (centres undefined) [Terfenadine] (20 µM),1.21,1,1.09,1.21,0.886 (inactive),1.06 (inactive),0.754 (active),1 (inactive),0.97 (inactive),1.05 (inactive),1.01 (inactive),0.815 (inactive)
CCCCCCCN(CC)CCCC(O)c1ccc(NS(C)(=O)=O)cc1 (centres undefined) [Ibutilide fumarate] (20 µM),1.13,1.12,1.09,1.08,0.925 (inactive),0.904 (inactive),0.952 (inactive),1.03 (inactive),0.989 (inactive),1.02 (inactive),1.01 (inactive),0.903 (inactive)
